High-throughput results from PubChem.
Shown are actives, neighbours in structure and some others; about 2.4% of the full set was active somewhere.
Cruzain Triton: qHTS Assay for Promiscuous and Specific Inhibitors of Cruzain (with detergent); actives 0.43% (n = 200,000); Cruzipain (Trypanosoma cruzi), P25779; purified cruzain, Z-FR-AMC fluorescence, 0.01% Triton; Potency, µM, actives largely listed as inhibitors; further: nearly all actives have a fitted effect of over 40% in size
Target sequence (P25779 123-467 limits assumed): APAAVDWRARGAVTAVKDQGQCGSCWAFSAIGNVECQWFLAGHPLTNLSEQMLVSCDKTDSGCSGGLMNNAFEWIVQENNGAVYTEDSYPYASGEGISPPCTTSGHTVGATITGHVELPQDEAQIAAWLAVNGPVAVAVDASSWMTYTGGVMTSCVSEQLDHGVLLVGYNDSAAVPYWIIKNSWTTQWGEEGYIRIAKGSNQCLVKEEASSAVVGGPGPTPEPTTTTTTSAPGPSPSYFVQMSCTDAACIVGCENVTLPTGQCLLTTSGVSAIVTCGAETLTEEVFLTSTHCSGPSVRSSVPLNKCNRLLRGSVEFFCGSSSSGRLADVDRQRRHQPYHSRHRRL
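15 min RT preincubation of 1.5 nM cruzain with compound, then 2 uM Z-FR-AMC added; kinetic AMC fluorescence, 60 s delta. Triton X-100 0.01%, pH 5.5.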
Cruzain inh noDet: qHTS Assay for Promiscuous and Specific Inhibitors of Cruzain (without detergent); Cruzipain (Trypanosoma cruzi), P25779; purified cruzain, Z-FR-AMC fluorescence, no detergent; Potency, µM, usual class: inhibitors; actives 2.3% (n = 200,000); AID 1476, 2009; further: nearly all actives have a fitted effect of over 40% in size
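Purified cruzain at 1.5 nM, pre-incubated 15 min with compound at room temperature in 100 mM sodium acetate pH 5.5, 5 mM DTT, 0.00005% Triton X-100. Reaction started with 2 uM Z-FR-AMC; AMC fluorescence increase over 60 s gives rate.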
Hits are given with their value. The call rests on the fitted dose curve; in most records, active means well fitted curve in the direction sought with a large enough effect; inconclusive means small, poorly fitted or top-dose-only effect, or another doubt; inactive means no such curve, though single readings can be large; an effect the other way counts as inactive or inconclusive.

For CCOc1ccc(CCNC(=O)c2cn(CC)c3ccc(S(=O)(=O)N4CCCCCC4)cc3c2=O)cc1OCC the results were Cruzain Triton inactive and Cruzain inh noDet inconclusive.
`COc1cccc(N2CC(NC(=O)COc3ccccc3F)CC2=O)c1` (configuration not stated) gave Cruzain Triton inactive and Cruzain inh noDet inactive.
Screening O=C(NC(=S)Nc1cc(C(F)(F)F)ccc1N1CCOCC1)c1sc2ccccc2c1Cl returned Cruzain Triton inactive and Cruzain inh noDet 20µM.
Screening Cc1ccsc1CN(C(=O)c1ccc(OCC(C)C)cc1)C1CCS(=O)(=O)C1 (configuration not stated) returned Cruzain Triton inactive and Cruzain inh noDet inactive.
For COc1ccccc1N1CCN(c2ccc(=O)n(CC(=O)O)n2)CC1 the results were Cruzain Triton inactive and Cruzain inh noDet inactive.
For COc1ccc(Cn2cc(C(=O)c3ccc(Cl)cc3)c(=O)c3cc4c(cc32)OCO4)cc1 the results were Cruzain Triton inactive and Cruzain inh noDet inconclusive.
For COc1ccc(/C=c2\s/c(=C/C(=O)c3ccc(C)cc3)[nH]c2=O)c(OC)c1 the results were Cruzain Triton inactive and Cruzain inh noDet 25µM.
O=c1c2ccccc2nc2n1CCCCC2 was read as Cruzain Triton inactive and Cruzain inh noDet inactive.
`O=[N+]([O-])c1cccc(/C=N\N2CCN(c3ccc(Cl)cc3)CC2)c1` gave Cruzain Triton inactive and Cruzain inh noDet 25.1µM.
For COc1cc2c(cc1NC(=O)COC(=O)C(CCSC)NC(=O)c1ccccc1Cl)oc1ccccc12 (configuration not stated) the results were Cruzain Triton inconclusive and Cruzain inh noDet 25.1µM.
`COc1cc(/C=C(\C#N)c2nc3ccccc3[nH]2)c([N+](=O)[O-])cc1OCc1ccccc1` gave Cruzain Triton inactive and Cruzain inh noDet 31.6µM.
Screening CC(/C=C/c1ccccc1)=N\Nc1nc(-c2ccccc2)cs1 returned Cruzain Triton inactive and Cruzain inh noDet 25.1µM.
Screening CCOC(=O)c1c(NC(=O)CS(=O)(=O)c2ccc(C)cc2)sc2c1CCCCC2 returned Cruzain Triton inactive and Cruzain inh noDet 3.98µM.
For C[C@H]1[C@H](C)CC[C@]2(C(=O)O)CC[C@]3(C)C(=CC[C@H]4[C@]3(C)C[C@@H](O)C3[C@](C)(CO)[C@H](O)[C@@H](O)C[C@]34C)[C@H]12 (some centres not stated) the results were Cruzain Triton inactive and Cruzain inh noDet inconclusive.
COc1ccc(NS(=O)(=O)c2ccc(OC)c(N(C)S(=O)(=O)c3ccc(Cl)cc3)c2)cc1 was read as Cruzain Triton inactive and Cruzain inh noDet inactive.
Screening COc1ccc(CC(=O)Nc2cc(-c3cn4cccnc4n3)ccc2C)cc1OC returned Cruzain Triton inactive and Cruzain inh noDet inactive.
For O=C1C(Cl)=C(N2CCN(Cc3ccccc3)CC2)C(=O)N1c1ccccc1 the results were Cruzain Triton inactive and Cruzain inh noDet inactive.
NS(=O)(=O)c1ccc(NC(=O)N2c3ccccc3Sc3ccccc32)cc1 was read as Cruzain Triton inactive and Cruzain inh noDet inactive.
`COc1ccc(Cl)cc1NC(=O)c1nc(S(C)(=O)=O)ncc1N(Cc1ccc(C)cc1)Cc1ccco1` gave Cruzain Triton inactive and Cruzain inh noDet inconclusive.
CCc1ccc(C(=O)COC(=O)C(Cc2ccccc2)NC(=O)C2CCC(C)CC2)cc1 (configuration not stated) was read as Cruzain Triton inactive and Cruzain inh noDet inactive.
Screening O=C(CSc1nnc2c(n1)[nH]c1ccccc12)OCc1ccccc1 returned Cruzain Triton inactive and Cruzain inh noDet 25.1µM.
COC(=O)CNC(=O)C1CCN(C(=O)OCc2ccccc2)CC1 was read as Cruzain Triton inactive and Cruzain inh noDet inactive.
COc1ccccc1NC(=O)Cn1c(=O)n(CCc2c[nH]c3ccccc23)c(=O)c2cccnc21 was read as Cruzain Triton inactive and Cruzain inh noDet 20µM.
For Cn1c(=O)c2c([nH]c(=O)n2Cc2ccc(Cl)cc2Cl)n(C)c1=O the results were Cruzain Triton inactive and Cruzain inh noDet inactive.
C[C@@H]1CC2(OC3C[C@@]4(C)C5=CC[C@H]6C(C)(C)C(O[C@@H]7OC[C@@H](O)[C@H](O)[C@H]7O)CC[C@@]67C[C@@]57CC[C@]4(C)C31)OC(O)C1(C)OC21 (some centres not stated) was read as Cruzain Triton inactive and Cruzain inh noDet inconclusive.
Screening O=C(CC1N=C2c3ccccc3N=C(SCc3ccccc3Cl)N2C1=O)NCc1cccs1 (configuration not stated) returned Cruzain Triton inactive and Cruzain inh noDet inactive.
